Measured values from PubChem BioAssay AID612 (The Scripps Research Institute Molecular Screening Center, 2007).
The whole screen tested about 62,000 compounds, of which about 420 (0.68%) were called active.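 Rule for the calls: active = inhibition above the mean of all tested compounds plus 3 SD (cut at about 43% in these data); inactive = the rest.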 This excerpt belongs to a sample that is enriched for actives.

These molecules were tested against 5-hydroxytryptamine receptor 1A (Homo sapiens) (UniProt P08908) (assay: human 5-HT1a receptor antagonists, primary screen, cell-based, CHO, Ga15 NFAT-bla reporter (AID 612;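 note: receptor stimulated by 5-CT agonist at 100 nM near EC80; beta-lactamase reporter measured by ratiometric fluorescence of a cleavable substrate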)). Details: CHO 5-HT1a Ga15 NFAT-bla reporter, antagonist mode; at 10 µM; stronger effect = higher value.
5-hydroxytryptamine receptor 1A (Homo sapiens), sequence (P08908 whole entry, looked up): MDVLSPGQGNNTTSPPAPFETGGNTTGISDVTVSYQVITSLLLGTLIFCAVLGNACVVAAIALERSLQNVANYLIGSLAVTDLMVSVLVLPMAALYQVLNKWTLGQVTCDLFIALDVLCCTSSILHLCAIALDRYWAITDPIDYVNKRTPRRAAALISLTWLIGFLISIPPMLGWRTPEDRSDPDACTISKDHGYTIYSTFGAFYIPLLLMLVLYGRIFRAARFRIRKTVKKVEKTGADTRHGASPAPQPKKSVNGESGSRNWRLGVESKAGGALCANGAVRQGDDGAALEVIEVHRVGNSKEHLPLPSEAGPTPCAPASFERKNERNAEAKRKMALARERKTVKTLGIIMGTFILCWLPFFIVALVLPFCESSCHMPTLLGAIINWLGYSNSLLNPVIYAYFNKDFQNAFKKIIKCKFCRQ

Q: How did the inhibition turn out when `Cc1cccc2nc(CNc3ccc(F)cc3)cn12` was run?
A: -11.2% (inactive)

Q: For `Cc1oc2nc(SCC(=O)NCc3cccnc3)nc(N)c2c1C`, which inhibition is on record?
A: 5.1% (inactive)

Q: How did the inhibition turn out when `Cc1ccc(N2C(=O)CC(NCc3ccc4c(c3)OCO4)C2=O)cc1Cl` (stereo not given) was run?
A: -4.3% (inactive)

Q: `Cc1cc(C(=O)Nc2c(C)n(C)n(-c3ccccc3)c2=O)cs1` was tested. Which inhibition did it give?
A: 5.4% (inactive)

Q: With `CN(C)CCCn1c(N)c(C#N)c2nc(C#N)c(C#N)nc21` as the molecule, how does the inhibition read?
A: -28.3% (inactive)

Q: For `CC1CSc2nnc(CCc3ccccc3)n21` (stereo not given), which inhibition is on record?
A: 5.7% (inactive)

Q: `COc1ccccc1-c1nc(C(F)(F)F)c(OC)o1` was tested. Which inhibition did it give?
A: 3.7% (inactive)

Q: How did the inhibition turn out when `CCOc1ccc(Cn2nnc(C(=O)NCc3ccccc3)c2N)cc1` was run?
A: 10.3% (inactive)

Q: Which inhibition does the source give for `O=C(OCC(O)C(O)COC(=O)c1ccccc1)c1ccccc1` (stereo not given) here?
A: -11.9% (inactive)

Q: For `Cc1nc(C)c2c(c1C(F)(F)F)-c1ccccc1C2(F)F`, which inhibition is on record?
A: -9.3% (inactive)

Q: For `Fc1ccc2nc(Nc3nc4c(s3)CCCC4)sc2c1`, which inhibition is on record?
A: 16.8% (inactive)

Q: How did the inhibition turn out when `CCOCCCN1C(=O)CN(C2CCCCC2)C(=O)C1c1ccc(OCC)c(OC)c1` (stereo not given) was run?
A: 4.5% (inactive)

Q: `COc1ccc(O)c(C=Nc2cc(C)on2)c1` was tested. Which inhibition did it give?
A: 4.6% (inactive)

Q: With `Cn1c(C(=O)NCCCN2CCN(c3cccc(Cl)c3)CC2)cc2c(=O)n(C)c3ccccc3c21` as the molecule, how does the inhibition read?
A: 47.4% (active)

Q: For `Cc1ccc(-c2noc(CCC(=O)Nc3ccccc3N3CCN(C)CC3)n2)cc1`, which inhibition is on record?
A: 5.2% (inactive)

Q: `COc1ccccc1-n1cnc2cc(C(=O)NCC3CCCO3)ccc21` (stereo not given) was tested. Which inhibition did it give?
A: 10.8% (inactive)

Q: For `CCOC(=O)N1CCN(C(=O)C2CCCN(c3ncnc4c3sc3cccc(F)c34)C2)CC1` (stereo not given), which inhibition is on record?
A: 7.8% (inactive)

Q: For `CCOc1ccccc1C1NC(=O)NC(C)=C1C(=O)OCc1ccco1` (stereo not given), which inhibition is on record?
A: -4.6% (inactive)

Q: `COc1nc(NCc2ccc(Cl)cc2)nc(OC)n1` was tested. Which inhibition did it give?
A: -1.3% (inactive)

Q: Which inhibition does the source give for `Cc1ccc(Oc2ccc(N)cc2)cc1` here?
A: 11.4% (inactive)
